Assay results as given in PubChem BioAssay (NCATS).
Records with an inconclusive call do not appear. Where a call stands in place of a potency, no number is given. Values without a mark were called inactive. Calls of active or inactive are those of the source. Calls follow the shape of the dose curve; as a rule, active = well fitted curve in the direction sought with a large enough effect; inconclusive = small, poorly fitted or top-dose-only effect, or another doubt; inactive = no such curve, though single readings can be large; an effect the other way counts as inactive or inconclusive.

Legend:
[1] = molecular target: Rap guanine nucleotide exchange factor 3 (Homo sapiens) (UniProt O95398); experiment: Confirmatory qHTS for agonist of cAMP-regulated guanine nucleotide exchange factor 3 (EPAC1) (AID 1645881); settings: EPAC1 Rap1B BODIPY-GDP exchange fluorescence; series mostly up to 154 µM;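 also: EPAC1 catalysed release of BODIPY-GDP from Rap1B seen as fluorescence loss; nearly all actives have a fitted effect of over 75% in size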
Chain of Rap guanine nucleotide exchange factor 3 (Homo sapiens) (O95398 whole entry, looked up): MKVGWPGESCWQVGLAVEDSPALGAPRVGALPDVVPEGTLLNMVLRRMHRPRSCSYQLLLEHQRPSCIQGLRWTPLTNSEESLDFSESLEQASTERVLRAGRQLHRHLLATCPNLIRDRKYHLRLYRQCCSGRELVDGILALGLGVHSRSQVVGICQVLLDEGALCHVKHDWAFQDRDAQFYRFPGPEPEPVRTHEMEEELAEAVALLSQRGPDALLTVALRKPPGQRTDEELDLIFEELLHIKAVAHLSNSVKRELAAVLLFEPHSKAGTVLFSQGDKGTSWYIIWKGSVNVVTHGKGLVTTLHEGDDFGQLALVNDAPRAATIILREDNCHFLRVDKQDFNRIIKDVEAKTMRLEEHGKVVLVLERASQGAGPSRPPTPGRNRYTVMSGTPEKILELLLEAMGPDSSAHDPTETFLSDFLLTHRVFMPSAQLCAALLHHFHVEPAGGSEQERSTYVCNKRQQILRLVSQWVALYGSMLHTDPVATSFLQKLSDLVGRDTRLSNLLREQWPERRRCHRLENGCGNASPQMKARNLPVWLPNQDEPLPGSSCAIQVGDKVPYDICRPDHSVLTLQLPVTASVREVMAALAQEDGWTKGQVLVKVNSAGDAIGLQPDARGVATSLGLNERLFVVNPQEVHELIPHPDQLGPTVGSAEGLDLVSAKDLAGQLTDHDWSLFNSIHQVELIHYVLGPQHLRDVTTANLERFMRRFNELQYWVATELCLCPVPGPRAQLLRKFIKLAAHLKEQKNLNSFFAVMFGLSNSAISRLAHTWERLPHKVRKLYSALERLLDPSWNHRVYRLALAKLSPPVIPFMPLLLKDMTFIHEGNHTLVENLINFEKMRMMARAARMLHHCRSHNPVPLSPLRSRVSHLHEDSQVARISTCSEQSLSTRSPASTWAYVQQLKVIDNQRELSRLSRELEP

[2] = molecular target: Rap guanine nucleotide exchange factor 4 (Homo sapiens) (UniProt Q8WZA2); experiment: Confirmatory qHTS for agonist of cAMP-regulated guanine nucleotide exchange factor 4 (EPAC2) (AID 1645884); settings: EPAC2 GEF activity, Rap1B-BODIPY-GDP fluorescence; series mostly up to 154 µM;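 also: nucleotide exchange releases bodipy-GDP from Rap1 and this lowers its fluorescence; nearly all actives have a fitted effect of over 65% in size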
Chain of Rap guanine nucleotide exchange factor 4 (Homo sapiens) (Q8WZA2 whole entry, looked up): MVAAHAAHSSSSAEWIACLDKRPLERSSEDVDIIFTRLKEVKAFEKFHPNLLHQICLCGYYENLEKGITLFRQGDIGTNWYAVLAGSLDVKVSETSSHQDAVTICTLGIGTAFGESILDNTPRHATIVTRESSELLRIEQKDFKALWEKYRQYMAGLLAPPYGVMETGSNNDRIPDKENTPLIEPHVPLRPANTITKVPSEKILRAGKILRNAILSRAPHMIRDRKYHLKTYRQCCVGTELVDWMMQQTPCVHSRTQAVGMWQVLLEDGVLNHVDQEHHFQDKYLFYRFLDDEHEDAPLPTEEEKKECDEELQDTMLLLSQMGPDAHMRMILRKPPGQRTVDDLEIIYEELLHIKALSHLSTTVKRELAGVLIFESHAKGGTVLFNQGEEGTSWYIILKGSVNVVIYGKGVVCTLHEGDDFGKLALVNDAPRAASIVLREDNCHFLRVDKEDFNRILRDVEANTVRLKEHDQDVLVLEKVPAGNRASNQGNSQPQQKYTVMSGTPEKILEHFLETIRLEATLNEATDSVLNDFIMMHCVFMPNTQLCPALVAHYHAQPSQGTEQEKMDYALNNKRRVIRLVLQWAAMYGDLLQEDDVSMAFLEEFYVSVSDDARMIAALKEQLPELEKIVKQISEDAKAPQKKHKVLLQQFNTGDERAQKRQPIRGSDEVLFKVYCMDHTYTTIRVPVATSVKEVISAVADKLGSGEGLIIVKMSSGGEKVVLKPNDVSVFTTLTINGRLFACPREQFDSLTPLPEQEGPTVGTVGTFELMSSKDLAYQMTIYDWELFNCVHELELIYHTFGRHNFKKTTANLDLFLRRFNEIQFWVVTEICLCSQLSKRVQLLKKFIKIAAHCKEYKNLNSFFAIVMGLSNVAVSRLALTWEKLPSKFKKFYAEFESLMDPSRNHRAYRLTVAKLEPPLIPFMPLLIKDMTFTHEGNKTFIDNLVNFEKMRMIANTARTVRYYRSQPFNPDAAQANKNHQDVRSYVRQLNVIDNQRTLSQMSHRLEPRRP

[3] = molecular target: Rap guanine nucleotide exchange factor 4 (Homo sapiens) (UniProt Q8WZA2); experiment: Confirmatory qHTS for antagonist of cAMP-regulated guanine nucleotide exchange factor 4 (EPAC2) (AID 1645885); settings: EPAC2 Rap1B-BODIPY-GDP exchange fluorescence, biochemical; series mostly up to 12.7 µM; also: nearly all actives have a fitted effect of over 25% in size; also: potency is read from the fitted curve at half-maximal effect
[4] = molecular target: Rap guanine nucleotide exchange factor 3 (Homo sapiens) (UniProt O95398); experiment: Counterscreen qHTS for antagonist of cAMP-regulated guanine nucleotide exchange factor 3 (EPAC1) (AID 1645888); settings: Rap1B-BODIPY-GDP nucleotide exchange, fluorescence; series mostly up to 154 µM;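 also: fluorescence loss as bound BODIPY-GDP is released from Rap1B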
Outline: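 Rap1B–BODIPY-GDP (250 nM) with 50 uM GDP; compounds pin-transferred to 9.74 nM–152 uM final (activator) or from 7.32 nM upwards (inhibitor). Fluorescence Ex/Em 480/540 nm read at 5 and 30 min, then after adding cAMP or buffer, at room temperature.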

| Structure (SMILES) | Potency [1] | Potency [2] | Potency [3] | activation [2] | outcome [3] | activity change, negative = inhibition [4] | Potency [4] |
| --- | --- | --- | --- | --- | --- | --- | --- |
| Cc1cc(C)cc(OCC(=O)OCC(=O)NC2CCCCCCC2)c1 | inactive | inactive | inactive | – | – | – | – |
| COc1ccc(S(=O)(=O)/N=C2/NC(=O)/C(=C\c3cc(OC)c(OC)cc3[N+](=O)[O-])S2)cc1 | inactive | – | inactive | 0% [at 17.1 µM, percent relative to cAMP agonist control] | – | – | – |
| COc1ccc(OCCC(=O)OCC(=O)Nc2ccc(S(=O)(=O)N3CCOCC3)cc2)cc1 | inactive | – | inactive | 0% [at 17.1 µM, percent relative to cAMP agonist control] | – | – | – |
| COC(=O)c1c(NC(=O)COC(=O)c2ccc(NC(=O)CC#N)cc2)sc2c1CCCCC2 | inactive | inactive | inactive | – | – | – | – |
| Cc1cccc(N(C)S(=O)(=O)c2c[nH]c3ccc([N+](=O)[O-])cc23)c1 | inactive | inactive | inactive | – | – | – | – |
| Cc1ccc(C2c3c(-c4cc(C)ccc4O)n[nH]c3C(=O)N2Cc2ccco2)cc1 (configuration not stated) | inactive | inactive | – | – | inactive [at 12.7 µM] | – | – |
| CCc1nc2ccc(C(=O)Nc3ccc(OC)c(OC)c3)cn2c1N(C)CCC(C)C | inactive | – | inactive | 6.16% [at 17.1 µM, percent relative to cAMP agonist control] | – | – | – |
| COc1cc(CNc2ccc(O)cc2)cc(Br)c1OCc1ccccc1F | inactive | – | inactive | 0.373% [at 17.1 µM, percent relative to cAMP agonist control] | – | – | – |
| Cc1ccc(NCc2nc3ccccc3n2CCOc2ccccc2)cc1 | inactive | inactive | inactive | – | – | – | – |
| CC(NS(=O)(=O)OCC(Cl)(Cl)Cl)c1ccc(C(C)(C)C)cc1 (configuration not stated) | inactive | – | inactive | 4.78% [at 17.1 µM, percent relative to cAMP agonist control] | – | – | – |
| CC(C)(C)c1ccc(S(=O)(=O)NC(=O)C2(C)CCN2C(=O)Cc2ccc(-c3ccccc3)cc2)cc1 (configuration not stated) | inactive | – | inactive | -4.75% [at 17.1 µM, percent relative to cAMP agonist control] | – | – | – |
| CN(C)c1ccc(/C=C/c2cc[n+](C)c3ccccc23)cc1 | inactive | inactive | 49.4 µM (active) | – | – | – | – |
| Cn1c(N)c(C(=O)COC(=O)CCCOc2ccc(Cl)cc2Cl)c(=O)n(C)c1=O | inactive | inactive | 37.9 µM (active) | – | – | – | – |
| Cc1ccc(C)n1-c1nn(S(=O)(=O)c2ccccc2)c2cccc(F)c12 | inactive | inactive | 13.5 µM (active) | – | – | – | – |
| O=C(NCc1ccccc1)C(c1ccccc1)n1c(=O)c(-c2ccco2)nc2ccccc21 (configuration not stated) | inactive | – | inactive | 3.56% [at 17.1 µM, percent relative to cAMP agonist control] | – | 5.07% [at 30.8 µM] | – |
| O=c1c([N+](=O)[O-])cn(Cc2ccccc2)c(=O)n1Cc1ccccc1 | inactive | – | inactive | 6.36% [at 17.1 µM, percent relative to cAMP agonist control] | – | -12.8% [at 30.8 µM] | – |
| O=C(Nc1cccc(S(=O)(=O)NC2=NCCCCC2)c1)c1cc(-c2ccc(Cl)cc2)nc2ccccc12 | inactive | inactive | inactive | – | – | – | inactive |
| CCOc1ccc(S(=O)(=O)Nc2ccc(F)cc2)c(C)c1C | inactive | inactive | inactive | – | – | – | inactive |
| O=C(COc1ccccc1-c1ccccc1)NCc1ccco1 | inactive | inactive | – | – | inactive [at 12.7 µM] | – | inactive |
| CCOC(=O)C1=CCN(S(=O)(=O)c2ccccc2Cl)C1c1ccc(Cl)c(Cl)c1 (configuration not stated) | inactive | – | inactive | 4.1% [at 17.1 µM, percent relative to cAMP agonist control] | – | -3.01% [at 30.8 µM] | – |

| Structure (SMILES) | Potency [1] | Potency [2] | Potency [3] | activation [2] | outcome [3] | activity change, negative = inhibition [4] | Potency [4] |
| --- | --- | --- | --- | --- | --- | --- | --- |
| COc1ccc(-c2cc(C(F)(F)F)c3c(n2)sc2c(O)cc(=O)[nH]c23)c(OC)c1 | inactive | inactive | inactive | – | – | – | inactive |
| CCCN1CCN(c2ncnc3sc(C(=O)Nc4ccc(OC(F)(F)F)cc4)c(C)c23)CC1 | inactive | inactive | inactive | – | – | – | inactive |
| O=C(Nc1cc(S(=O)(=O)Nc2ccc(Cl)cc2)ccc1O)c1ccc(S(=O)(=O)N2CCCCCC2)cc1 | inactive | inactive | inactive | – | – | – | inactive |
| O=C1Cc2ccccc2C(=O)N1 | inactive | inactive | inactive | – | – | – | inactive |
| O=C(CCCn1c(SCC(=O)c2ccc(O)c(O)c2)nc2ccccc2c1=O)NCC1CCCO1 (configuration not stated) | inactive | inactive | inactive | – | – | – | inactive |
| C#Cc1ccc([C@@H]2C=C(C(=O)OCC=C)O[C@H](OCc3ccc(CO)cc3)C2)cc1 | inactive | – | inactive | -0.524% [at 17.1 µM, percent relative to cAMP agonist control] | – | -8.75% [at 30.8 µM] | – |
| COc1ccccc1N1CSC2=C(C#N)C(c3ccc(SC)cc3)CC(=O)N2C1 (configuration not stated) | inactive | – | inactive | 7.57% [at 17.1 µM, percent relative to cAMP agonist control] | – | -2.77% [at 30.8 µM] | – |
| CCn1c(SCC(=O)N/N=C/C=C\c2ccco2)nc2ccccc21 | inactive | inactive | inactive | – | – | – | inactive |
| Cc1ccc(OCC(=O)Nc2ccc(C)c(S(=O)(=O)N3CCCCCC3)c2)c([N+](=O)[O-])n1 | inactive | inactive | inactive | – | – | – | inactive |
| Cc1ccc(-c2nc3ccc(Br)cn3c2Cc2ccccc2)cc1 | inactive | inactive | inactive | – | – | – | inactive |
| Cc1ccc(O)c(-c2n[nH]c3c2C(c2ccccc2F)N(Cc2ccco2)C3=O)c1 (configuration not stated) | inactive | inactive | inactive | – | – | – | inactive |
| Cc1noc(NS(=O)(=O)c2ccc(N/C=C\C(=O)c3cccc4ccccc34)cc2)c1C | inactive | inactive | inactive | – | – | – | inactive |
| O=C(N/N=C/c1c(O)ccc2ccccc12)c1[nH]ncc1Br | inactive | inactive | inactive | – | – | – | inactive |
| Cc1nc(-c2ccc(Cl)cc2)sc1CCNC(=O)c1cccs1 | inactive | inactive | inactive | – | – | – | inactive |
| COc1ccccc1-c1oc2ccccc2c1C#CC(C)(C)O | inactive | inactive | inactive | – | – | – | inactive |
| CCc1nc2c(OCc3ccc(C(=O)OC)cc3)cccn2c1N(C)C(=O)c1ccc(C)cc1 | inactive | inactive | inactive | – | – | – | inactive |
| Cn1cnnc1SCC(=O)Nc1sc2c(c1C(N)=O)CCC2 | inactive | inactive | inactive | – | – | – | inactive |
| CCC1=Nc2cc(C(=O)NCCCOC)ccc2Sc2ccc(Br)cc21 | inactive | inactive | inactive | – | – | – | inactive |
| O=C(N/N=C/c1ccccc1O)/C(=C/c1ccccc1)CCO | inactive | inactive | inactive | – | – | – | inactive |
| N#Cc1c(NC(=O)CSc2ncnc3sccc23)oc(-c2ccco2)c1-c1ccco1 | inactive | inactive | 84.9 µM (active) | – | – | – | inactive |

| Structure (SMILES) | Potency [1] | Potency [2] | Potency [3] | activation [2] | outcome [3] | activity change, negative = inhibition [4] | Potency [4] |
| --- | --- | --- | --- | --- | --- | --- | --- |
| Cc1cc(C)nc(NS(=O)(=O)c2ccc(NC(=O)CN3C(=O)S/C(=C\c4ccccc4)C3=O)cc2)n1 | inactive | inactive | inactive | – | – | – | inactive |
| NC(=O)[C@H]1CC2(CC(c3cccc(NC(=O)[C@H]4CCC(=O)N4)c3)=NO2)CN1C(=O)c1ccccc1 (some centres not stated) | inactive | inactive | inactive | – | – | – | inactive |
| O=C(CSc1nc(O)cc(=O)n1-c1ccccc1)Nc1ccc2c3c(cccc13)CC2 | inactive | – | inactive | 0% [at 17.1 µM, percent relative to cAMP agonist control] | – | -9.82% [at 30.8 µM] | – |
| c1cc(-c2cc3nc(NC4CCCCC4)ccn3n2)ccc1OCCN1CCOCC1 | inactive | inactive | inactive | – | – | – | inactive |
| O=C(Nc1ccccc1C(=O)O)c1cccc(NC(=O)c2ccc(Br)o2)c1 | inactive | inactive | inactive | – | – | – | inactive |
| CCOC(=O)C1=C(C)NC(C)=C(C(=O)OCC)C1c1cccc([N+](=O)[O-])c1 | inactive | – | inactive | 8.4% [at 17.1 µM, percent relative to cAMP agonist control] | – | 3.16% [at 30.8 µM] | – |
| OCCCNc1ncnc2oc(-c3ccccc3)c(-c3ccccc3)c12 | inactive | – | inactive | 0.534% [at 17.1 µM, percent relative to cAMP agonist control] | – | -6.04% [at 30.8 µM] | – |
| CCCC1=C/C(=C/c2ccc(-c3ccccc3OC)o2)C(=O)O1 | inactive | – | inactive | 1.16% [at 17.1 µM, percent relative to cAMP agonist control] | – | -9.78% [at 30.8 µM] | – |
| COc1ccc2oc(=O)c(-c3nnc(NCc4ccco4)s3)cc2c1 | inactive | – | inactive | 7.34% [at 17.1 µM, percent relative to cAMP agonist control] | – | 15.5% [at 30.8 µM] | – |
| O=C(O)c1ccc(/C=C2\COc3ccccc3C2=O)cc1 | inactive | inactive | 84.9 µM (active) | – | – | – | inactive |
| Cc1ccc(C(C)C)c(OCC(=O)NCC2(N3CCOCC3)CCCCC2)c1 | inactive | inactive | inactive | – | – | – | inactive |
| O=C(/C=C/c1ccco1)Nc1cccc2cccnc12 | inactive | – | inactive | 3.39% [at 17.1 µM, percent relative to cAMP agonist control] | – | 21.3% [at 30.8 µM] | – |
| N#CCC(=O)N/N=C/c1coc2ccccc2c1=O | inactive | inactive | inactive | – | – | – | inactive |
| COc1cc(/C=C2\SC(=O)N(c3cccc(Cl)c3)C2=O)cc([N+](=O)[O-])c1O | inactive | inactive | inactive | – | – | – | inactive |
| N=C1/C(=C\c2ccc(-c3cccc(Cl)c3)o2)C(=O)N=C2SC=C(c3ccccc3)N12 | inactive | inactive | inactive | – | – | – | inactive |
| CC1=C(C(=O)Nc2ccccc2)C(c2ccc(Cl)cc2)n2c(s/c(=C/c3cccc(OCC(=O)O)c3)c2=O)=N1 (configuration not stated) | inactive | – | inactive | 3.83% [at 17.1 µM, percent relative to cAMP agonist control] | – | -3.62% [at 30.8 µM] | – |
| CC(C)=CCC[C@H](C)C[C@@H]1Cc2[nH][nH]c(=O)c2[C@@H](c2ccc(F)cc2)O1 | inactive | – | inactive | 5.46% [at 17.1 µM, percent relative to cAMP agonist control] | – | -22.9% [at 30.8 µM] | – |
| Cc1cccc(Cn2c(COc3ccccc3)nc3ccccc32)c1 | inactive | inactive | inactive | – | – | – | inactive |
| CC(C)Oc1cccc(C(=O)Nc2ccc3oc(-c4cccc(Cl)c4)nc3c2)c1 | inactive | inactive | inactive | – | – | – | inactive |
